We go through 14 compounds from PubChem BioAssay (NCI).

The structures appear in SMILES notation. This is part of a sample that, as a whole, favours compounds with a hit. Of some 83,000 tested, about 20% had one in any assay.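 Interpretation: 100, growth as untreated; towards 0, rising growth inhibition; 0, no net growth; 0 to -100, cell death. Compounds scoring below 10 were considered active.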 Unmarked numbers belong to inactive results. Active and inactive are the calls of the source.

Common to all, as to test: NCI-60 one-dose screen, 48 h (100 = growth as untreated, 0 = no growth, -100 = all killed)
The subject of one experiment is HCT-15 colon. To be noted: 10 µM unless noted.
In a further experiment the test system is HT29 colon. To be noted: 10 µM unless noted.
A further experiment has as its system U251 CNS. To be noted: 10 µM unless noted.
For a further experiment, the system named is PC-3 prostate. The note with it: 10 µM unless noted.
The next experiment deals with SK-MEL-5 melanoma. To be noted: 10 µM unless noted.
The next experiment deals with UACC-62 melanoma. To be noted: 10 µM unless noted.
In the next experiment the test system is LOX IMVI melanoma. To be noted: 10 µM unless noted.
The test system of a further experiment is SK-MEL-28 melanoma. To be noted: 10 µM unless noted.
The test system of another experiment is SNB-75 CNS. To be noted: 10 µM.
A further experiment concerns SNB-19 CNS. The note with it: 10 µM unless noted.

Regarding `CCO/C=N/C1=C(C#N)C(c2ccc(Cl)cc2)c2c(c3ccc(C)cc3[nH]c2=O)O1` (stereo not drawn), the growth in the experiment with HCT-15 colon was 91.1%; in the experiment with HT29 colon it was 80.5%; with U251 CNS, 90.3%; in the experiment on PC-3 prostate, 83.5%; with SK-MEL-5 melanoma, 87.1%; in the experiment with UACC-62 melanoma, 67.6%. Further, the growth in the experiment with LOX IMVI melanoma is 86.8%; in the experiment with SK-MEL-28 melanoma, 101%.

Take `COC(=O)C1CCCN1C(=O)[C@@H]1CCCN1C(=O)[C@H](Cc1c[nH]c2ccccc12)NC(=S)Nc1cc(C(F)(F)F)cc(C(F)(F)F)c1` (stereo partly drawn): the growth in the experiment on HCT-15 colon was 40%; in the experiment with SNB-75 CNS it was 55.1%; in the experiment on SNB-19 CNS, 49.7%; with U251 CNS, 35.9%; with PC-3 prostate, 20.4%; in the experiment with SK-MEL-5 melanoma, 58.1%. The growth is 63.6% in the experiment on UACC-62 melanoma, 36.1% with LOX IMVI melanoma and 80.9% in the experiment on SK-MEL-28 melanoma.

With `CCc1cnc(=S)n(-c2ccccc2)c1`, the growth in the experiment on HCT-15 colon was 103%; with SNB-75 CNS, 117%; with SNB-19 CNS, 107%; in the experiment with U251 CNS, 117%; with PC-3 prostate, 98.7%; with SK-MEL-5 melanoma, 117%. In addition, the growth is 109% with UACC-62 melanoma, 95.4% in the experiment on LOX IMVI melanoma and 114% with SK-MEL-28 melanoma.

`CCOC(=O)C1CCNC(=O)C1=O` (stereo not drawn): the growth in the experiment with HCT-15 colon was 111%; with SNB-75 CNS, 101%; in the experiment on SNB-19 CNS, 101%; in the experiment on U251 CNS it was 111%; in the experiment with PC-3 prostate, 105%; in the experiment on SK-MEL-5 melanoma it was 101%. Moreover, the growth was 101% with UACC-62 melanoma, 97.8% in the experiment on LOX IMVI melanoma and 112% in the experiment on SK-MEL-28 melanoma.

As to `OB(O)c1cccc(-c2nc3ccc4[nH]ncc4c3c3c2CCCC3)c1F`, the growth in the experiment with HCT-15 colon is 35.2%; with HT29 colon it was 45.2%; with U251 CNS it was 50.6%; in the experiment on PC-3 prostate, 55.5%; with SK-MEL-5 melanoma, 79.5%; in the experiment on LOX IMVI melanoma, 26.3%. The growth with SK-MEL-28 melanoma was 92.5%.

As for `COc1ccc2c(c1)[nH]c(=O)c1c3cc(C)c(C)cc3cn21`, the growth with HCT-15 colon is -87.5% (active); in the experiment with SNB-75 CNS, 84.8%; with SNB-19 CNS, 25.6%; in the experiment on U251 CNS it was -97.1% (active); in the experiment with PC-3 prostate it was -54.9% (active); with SK-MEL-5 melanoma, 10.3%. Besides, the figures for the growth in the experiment on UACC-62 melanoma, in the experiment with LOX IMVI melanoma and in the experiment with SK-MEL-28 melanoma were 42.5%, -99.2% (active) and -7.4% (active), respectively.

`CC(=O)Nc1scc[n+]1Cc1ccccc1`: the growth in the experiment with HCT-15 colon is 101%; in the experiment with SNB-75 CNS it was 106%; in the experiment on SNB-19 CNS it was 110%; with U251 CNS, 106%; with PC-3 prostate, 94.2%; in the experiment on SK-MEL-5 melanoma, 117%. The values for the growth with UACC-62 melanoma, in the experiment with LOX IMVI melanoma and with SK-MEL-28 melanoma were 114%, 87.9% and 109%, respectively.

In the case of `CN1C=CN(Cc2ccc(-c3ccccn3)nc2)[CH-]1.CN1C=CN(Cc2ccc(-c3ccccn3)nc2)[CH-]1.[Au+3]`, the growth with HCT-15 colon was 68.5%; with SNB-75 CNS, 72.6%; with SNB-19 CNS, 62.6%; with U251 CNS, 38.6%; in the experiment with PC-3 prostate, 20.3%; in the experiment with SK-MEL-5 melanoma, 37.8%. The growth is 30.7% in the experiment on UACC-62 melanoma, 32.4% in the experiment on LOX IMVI melanoma and 50.7% in the experiment with SK-MEL-28 melanoma.

With `CC(C)(C)OC(=O)NCCc1ccc(N=C=S)cc1`, the growth in the experiment with HCT-15 colon is 55.9%; in the experiment with SNB-75 CNS it was 42.4%; in the experiment on SNB-19 CNS, 84.7%; with U251 CNS, 75.4%; with PC-3 prostate it was 66.3%; in the experiment with SK-MEL-5 melanoma it was 86.1%. In addition, the growth in the experiment on UACC-62 melanoma is 54.8%; in the experiment on LOX IMVI melanoma, 56%; with SK-MEL-28 melanoma, 69%.

As for `CCCCCCCCCCCCCCCCNC(=O)OC(C)C`, the growth in the experiment on HCT-15 colon is 55.9%; with SNB-75 CNS, 64%; in the experiment on SNB-19 CNS, 95.5%; with U251 CNS, 14.1%; with PC-3 prostate, -16.9% (active); in the experiment with SK-MEL-5 melanoma, 91%. The values for the growth in the experiment on UACC-62 melanoma, with LOX IMVI melanoma and with SK-MEL-28 melanoma were 81.7%, -2.25% (active) and 95.9%, respectively.

Take `CC1CCC(C)N(C)C1` (stereo not drawn): the growth with HCT-15 colon is 117%; in the experiment on SNB-75 CNS, 89.7%; in the experiment on SNB-19 CNS, 98.6%; in the experiment with U251 CNS, 107%; in the experiment with PC-3 prostate, 87.5%; in the experiment with SK-MEL-5 melanoma, 107%. The growth in the experiment on UACC-62 melanoma is 99.7%; in the experiment on LOX IMVI melanoma, 95.9%; in the experiment on SK-MEL-28 melanoma, 107%.

As for `CN(C)c1ncnc2c1ccn2C1OC(CO)C(O)C1O` (stereo not drawn), the growth is 14.3% in the experiment on HCT-15 colon; 27% in the experiment with SNB-75 CNS; 73.8% with SNB-19 CNS; 97% with U251 CNS; 13% with PC-3 prostate; 89.5% in the experiment with SK-MEL-5 melanoma. Moreover, the values for the growth with UACC-62 melanoma, in the experiment on LOX IMVI melanoma and in the experiment on SK-MEL-28 melanoma were 93.4%, 3.02% (active) and 82.5%, respectively.

Regarding `O=C(O)Cc1cccc(=O)c(O)c1C(=O)O`, the growth in the experiment on HCT-15 colon is 106%; in the experiment with SNB-75 CNS, 107%; in the experiment on SNB-19 CNS it was 105%; in the experiment with U251 CNS, 109%; in the experiment with PC-3 prostate, 95.7%; in the experiment on SK-MEL-5 melanoma it was 108%. Also, the growth is 100% in the experiment with UACC-62 melanoma, 101% in the experiment on LOX IMVI melanoma and 110% in the experiment with SK-MEL-28 melanoma.

As for `Nc1nc(=O)c2ccccc2s1`, the growth was 101% with HCT-15 colon; 94.1% in the experiment on SNB-75 CNS; 104% in the experiment with SNB-19 CNS; 111% with U251 CNS; 99.4% in the experiment with PC-3 prostate; 116% in the experiment on SK-MEL-5 melanoma. The growth was 97.2% with UACC-62 melanoma, 104% in the experiment with LOX IMVI melanoma and 121% in the experiment with SK-MEL-28 melanoma.
